Compounds without any hit were thinned out: in the full panel of roughly 79,000, 15% have a hit. Active and inactive are the calls of the source. Rule as the data show it: active = growth inhibition above about 70%; inactive = the rest.
How the values were obtained:
[1] = NCI Yeast Anticancer Drug Screen. Data for the rad50 strain (AID 155);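 also: 0% = growth of vehicle-only cultures of the same strain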; details: S. cerevisiae rad50 strain growth inhibition, hits give high values
In short: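 Inhibition values express reduced yeast growth in compound-treated cultures relative to vehicle-treated controls.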

[2] = NCI Yeast Anticancer Drug Screen. Data for the mec2-1 strain (AID 157); details: S. cerevisiae mec2-1 strain, hits give high values
In short: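 Using mec2-1 yeast: add compound, measure growth, express inhibition versus vehicle-treated cultures.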

[3] = NCI Yeast Anticancer Drug Screen. Data for the sgs1 mgt1 strain (AID 161);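 also: 0% = growth of cultures given vehicle only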; details: S. cerevisiae sgs1 mgt1 strain, hits give high values
In short: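 This yeast growth screen uses a strain with defined DNA-repair lesions; compound-treated growth is compared with vehicle-treated growth.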

[4] = NCI Yeast Anticancer Drug Screen. Data for the cln2 rad14 strain (AID 165);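 also: 0% = growth equal to vehicle treated cultures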; details: S. cerevisiae cln2 rad14 strain, hits give high values
In short: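 Yeast strain cln2 rad14, bearing defects in cell cycle control and DNA repair, serves as the test system; values reflect growth inhibition compared with vehicle.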

[5] = NCI Yeast Anticancer Drug Screen. Data for the bub3 strain (AID 167); details: S. cerevisiae bub3 mutant strain, hits give high values
In short: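 Steps: expose the mutant yeast strain to compound; grow alongside vehicle-treated cultures; measure growth; express inhibition against the vehicle cultures.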

[6] = NCI Yeast Anticancer Drug Screen. Data for the mlh1 rad18 strain (AID 175); details: S. cerevisiae mlh1 rad18 strain growth inhibition, hits give high values
In short: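 Steps: expose repair-defective yeast to compound; measure growth; express inhibition against vehicle-treated controls.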

[7] = at 5.0 µM (retest, dose inferred, filed as 0.5)
[8] = at 50.0 µM (retest, dose inferred, filed as 5.0)

Measured: growth inhibition

CCCCCCC(C)OC(=O)/C=C/c1ccccc1 (configuration not stated)
inactive: [1]; [7] 4% | [1]; [8] 4% | [1]; at 50.0 µM 33.5% | [2]; [7] -2% | [2]; [8] 1% | [2]; at 50.0 µM 14.2% | [3]; [7] 5% | [3]; [8] 10% | [3]; at 50.0 µM 11.9% | [4]; [7] 0% | [4]; [8] 1% | [4]; at 50.0 µM 39.4% | [5]; [7] 2% | [5]; [8] 13% | [5]; at 50.0 µM 17.5% | [6]; [7] 19% | [6]; [8] -6% | [6]; at 50.0 µM 26.9%

O=c1cc(CI)oc2ccccc12
inactive: [1]; [7] 34% | [2]; [7] 57% | [3]; [7] 46% | [4]; [7] 20% | [5]; [7] 45% | [6]; [7] 36%
active: [1]; [8] 99% | [1]; at 50.0 µM 99.4% | [2]; [8] 99% | [2]; at 50.0 µM 99.5% | [3]; [8] 99% | [3]; at 50.0 µM 99.6% | [4]; [8] 100% | [4]; at 50.0 µM 85.7% | [5]; [8] 99% | [5]; at 50.0 µM 94% | [6]; [8] 99% | [6]; at 50.0 µM 99.5%

O=C(O)c1c2c(cc3c1CC1(Cc4cc5c(cc4C1=O)CCC5)C3)CCC2 (configuration not stated)
inactive: [1]; [7] 67% | [1]; [8] 67% | [2]; [7] 58% | [2]; [8] 58% | [3]; [7] 57% | [3]; [8] 57% | [4]; [7] 37% | [4]; [8] 37% | [5]; [7] 42% | [5]; [8] 42% | [6]; [7] 55% | [6]; [8] 55%
active: [1]; at 50.0 µM 89.4% | [2]; at 50.0 µM 87.5% | [3]; at 50.0 µM 87.3% | [4]; at 50.0 µM 88.7% | [5]; at 50.0 µM 87.2% | [6]; at 50.0 µM 86.5%

COC(=O)c1cc(-c2ccccc2)[nH]c(=O)c1C#N
inactive: [1]; [7] -8% | [1]; [8] -32% | [1]; at 50.0 µM 44.5% | [2]; [7] -18% | [2]; [8] -15% | [2]; at 50.0 µM 5.25% | [3]; [7] -5% | [3]; [8] -16% | [4]; [7] -36% | [4]; [8] -21% | [4]; at 50.0 µM 22.6% | [5]; [7] -24% | [5]; [8] -23% | [5]; at 50.0 µM -24.7% | [6]; [7] 0% | [6]; [8] -21% | [6]; at 50.0 µM 52%
active: [3]; at 50.0 µM 75.8%

CC(C)=Cc1cc2c(cc1O)CCC1C2CC[C@@]2(C)C1CC[C@@H]2O (some centres not stated)
inactive: [1]; [7] 14% | [1]; [8] 16% | [1]; at 50.0 µM 41.2% | [2]; [7] -5% | [2]; [8] 24% | [2]; at 50.0 µM 60.1% | [3]; [7] -14% | [3]; [8] 8% | [4]; [7] 7% | [4]; [8] 29% | [5]; [7] -29% | [5]; [8] 22% | [5]; at 50.0 µM 45.8% | [6]; [7] -1% | [6]; [8] 23% | [6]; at 50.0 µM 54.2%
active: [3]; at 50.0 µM 71% | [4]; at 50.0 µM 78.6%

CC1=C(C(=O)Nc2cc(O)ccc2O)C(c2cccc([N+](=O)[O-])c2)C(C(=O)Nc2cc(O)ccc2O)=C(C)N1
inactive: [1]; [7] -8% | [1]; [8] 20% | [1]; at 50.0 µM 32.3% | [2]; [7] -23% | [2]; [8] 6% | [2]; at 50.0 µM 25.9% | [3]; [7] -14% | [3]; [8] 15% | [3]; at 50.0 µM 35.9% | [4]; [7] -5% | [4]; [8] 12% | [4]; at 50.0 µM 46.8% | [5]; [7] -7% | [5]; [8] 0% | [5]; at 50.0 µM 2.35% | [6]; [7] -9% | [6]; [8] 20% | [6]; at 50.0 µM 36.5%

CN(C)/N=C(/CC(O)(C(F)(F)F)C(F)(F)F)c1ccc([N+](=O)[O-])cc1
inactive: [1]; [7] 25% | [1]; [8] 20% | [1]; at 50.0 µM -4.65% | [2]; [7] 19% | [2]; [8] 11% | [2]; at 50.0 µM -8.95% | [3]; [7] 19% | [3]; [8] 22% | [3]; at 50.0 µM 35.6% | [4]; [7] 12% | [4]; [8] 12% | [4]; at 50.0 µM -18.6% | [5]; [7] 15% | [5]; [8] 7% | [5]; at 50.0 µM -12.9% | [6]; [7] 25% | [6]; [8] 21% | [6]; at 50.0 µM -16.4%

CCC[CH2][Sn]([CH2]CCC)([O]C(=O)C(OC(C)=O)c1ccccc1)[O]C(=O)C(OC(C)=O)c1ccccc1 (configuration not stated)
inactive: [1]; [7] 52% | [2]; [7] 43% | [3]; [7] 45% | [4]; [7] 31% | [6]; [7] 60%
active: [1]; [8] 98% | [1]; at 50.0 µM 98.5% | [2]; [8] 98% | [2]; at 50.0 µM 97.8% | [3]; [8] 97% | [3]; at 50.0 µM 98.5% | [4]; [8] 97% | [4]; at 50.0 µM 96.4% | [5]; [7] 71% | [5]; [8] 97% | [5]; at 50.0 µM 98% | [6]; [8] 98% | [6]; at 50.0 µM 98.5%

CC(CO)(Nc1ccc([N+](=O)[O-])cc1[N+](=O)[O-])C(=O)O (configuration not stated)
active: [1]; [8] 99% | [1]; at 50.0 µM 97.1% | [2]; [8] 99% | [2]; at 50.0 µM 99% | [3]; at 50.0 µM 98.1% | [4]; [8] 99% | [4]; at 50.0 µM 70.1% | [5]; [8] 99% | [5]; at 50.0 µM 95% | [6]; [8] 99% | [6]; at 50.0 µM 97.5%
inactive: [1]; [7] 21% | [2]; [7] 14% | [3]; [7] 10% | [3]; [8] -22% | [4]; [7] 1% | [5]; [7] 1% | [6]; [7] 6%

— PubChem BioAssay (NCI)
